# Hits are enriched below; roughly 6.8% of the tested compounds scored in any of these assays.
# NADH enzymes = inhibitors of PK/LDH coupling enzymes, profiling panel, artefact control, biochemical, MLSMR library; coupled PK/LDH NADH assays, four targets; IC50, µM (highest dose often 10 µM), for the others: at the top dose inhibition; 65,000 tested, 0.02% active; AID 774, 2007;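 active = single-dose screening hits from any of four coupled enzyme assays that gave an IC50 when retested across doses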;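 note: the DPM-DC format reads NADH fluorescence rather than 340 nm absorbance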
# Spn PMK inh = S. pneumoniae PMK inhibitors, primary screen, biochemical, mevalonate pathway, pilot trial included | 65,000 tested, 0.49% active | purified PMK, PK/LDH-coupled NADH absorbance 340 nm | phosphomevalonate kinase (Streptococcus pneumoniae D39) | inhibition, % at 10 µM;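 active = top-ranked compounds by inhibition in the single 10 µM screen, taking a fixed number of the strongest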;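 note: 0% = full reaction with DMSO carrier and 100% = background rate without enzyme reaction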
# Abs 340nm = compound light absorbance at 340 nm, profiling panel, artefact control, biochemical, MLSMR library, data from PS, PMK, MK assays | compound absorbance at 340 nm, fold over control | fold change at 10 µM | 65,000 tested, under 10 active;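 active = at 10 µM dose, initial 340 nm absorbance at least 2 fold that of control wells; inactive = change under 2 fold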;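 note: initial absorbance extrapolated from kinetic A340 decline of NADH oxidation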
# Spn DPM-DC inh = S. pneumoniae DPM-DC inhibitors, primary screen, biochemical, PK/LDH-coupled NADH fluorescence | AID 556, 2006 | diphosphomevalonate decarboxylase (Streptococcus pneumoniae D39) | 65,000 tested, 0.49% active | purified DPM-DC | calls only at 10 µM;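 active = the 320 compounds with the highest percent inhibition in the single-dose primary screen, excluding strongly autofluorescent ones, cut at about 32% in these data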;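 note: kinetic rate of NADH fluorescence loss reporting ADP formed by the decarboxylase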
# Spn MK inh = S. pneumoniae MK inhibitors, primary screen, biochemical, PK/LDH-coupled NADH absorbance | mevalonate kinase [Streptococcus pneumoniae D39] | purified MK, PK/LDH-coupled NADH absorbance 340 nm | inhibition, % at 10 µM | 65,000 tested, 0.48% active | AID 555, 2006;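 active = ranked among the strongest by inhibition in the single 10 µM screen, a fixed top-ranked set picked for dose follow-up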
# Fluor 339 460 = intrinsic fluorescence of library compounds, ex339/em460 – biochemical, MLSMR library, data from DPM-DC assay, artefact control, profiling panel; fluorescence fold increase at 10 µM; compound autofluorescence, ex339/em460 nm, NADH buffer; stronger effect = higher value; 1 = no-compound wells, NADH background; 65,000 tested, 5.5% active;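 active = at 10 µM, mean starting fluorescence two-fold or more over control wells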;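 note: signal is the first read of a kinetic run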
# * hit, by the source's call; i = inactive; x = no result given.
SMILES,NADH enzymes,Spn PMK inh,Abs 340nm,Spn DPM-DC inh,Spn MK inh,Fluor 339 460
CCOc1ccc(-c2cc(C(=O)N3CCC4(CC3)OCCO4)c3ccccc3n2)cc1,5%,9,1.1,x,0,5.2*
Cn1c(O)c(C=NCCc2c[nH]c3ccccc23)c(=O)n(C)c1=O,7%,4,1,i,8,0.98
Nc1c(C(=O)NCc2ccco2)c2nc3ccccc3nc2n1CCN1CCCCC1,3%,4,1.1,x,1,2.3*
CCCNC(=O)c1c(N)n(Cc2ccc3c(c2)OCO3)c2nc3ccccc3nc12,3%,14,0.99,x,8,2.1*
O=C(Cn1ncc2ccsc2c1=O)N1CCC2(CC1)OCCO2,1%,0,1,i,3,1.1
COc1cccc(-n2c(C)nc3ccccc3c2=O)c1,4%,9,1,i,2,1.1
CC(C)(C)n1c(O)c(C=Nc2ccc3c(c2)CCC3)c(=O)[nH]c1=O,12%,10,1.1,i,0,2.1*
COCCCn1c(N)c(C(=O)NCCC(C)C)c2nc3ccccc3nc21,8%,9,1,x,6,3.7*
CC1(C)CC2(CCO1)NCCN1C(=O)CSC12 (configuration not stated),2%,1,1,i,6,1.2
c1ccc2c(CN3CCCCCCC3)c[nH]c2c1,20%,12,1.1,i,48*,1.1
CN1C[C@H](CNC(=O)OCc2ccccc2)C[C@@H]2c3cccc4c3c(cn4C)C[C@H]21,3%,5,0.98,i,6,1.1

# Screening results as filed in PubChem BioAssay.
